Compounds without any hit were thinned out: in the full panel of roughly 79,000, 15% have a hit. Calls of active or inactive are those of the source. No stated cut-off is given here; in the data, active means growth inhibition above about 70%; inactive means the rest.
Key:
[1] = NCI Yeast Anticancer Drug Screen. Data for the rad50 strain (AID 155);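 further: 0% = growth of vehicle-only cultures of the same strain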; conditions: S. cerevisiae rad50 strain growth inhibition; at 50.0 µM; stronger effect = higher value
Summary of the method: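 Relative growth inhibition (compound vs vehicle) was measured in yeast with a defined repair-gene alteration.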

[2] = NCI Yeast Anticancer Drug Screen. Data for the mec2-1 strain (AID 157); conditions: S. cerevisiae mec2-1 strain, at 50.0 µM, stronger effect = higher value
Summary of the method: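 Cells of the genetically defined mec2-1 yeast strain are incubated with test compound. Inhibition of growth is calculated against vehicle-treated controls.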

[3] = NCI Yeast Anticancer Drug Screen. Data for the sgs1 mgt1 strain (AID 161);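 further: 0% = growth of cultures given vehicle only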; conditions: S. cerevisiae sgs1 mgt1 strain, at 50.0 µM, stronger effect = higher value
Summary of the method: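 Mutant yeast exposed to compound; growth scored against vehicle-only wells.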

[4] = NCI Yeast Anticancer Drug Screen. Data for the cln2 rad14 strain (AID 165);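 further: 0% = growth equal to vehicle treated cultures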; conditions: S. cerevisiae cln2 rad14 strain, at 50.0 µM, stronger effect = higher value
Summary of the method: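 The screen exposed genetically defined yeast (cln2 rad14) to test compounds and scored growth inhibition relative to vehicle-treated controls.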

[5] = NCI Yeast Anticancer Drug Screen. Data for the bub3 strain (AID 167); conditions: S. cerevisiae bub3 mutant strain, at 50.0 µM, stronger effect = higher value
Summary of the method: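 Screening used yeast with an engineered genetic alteration affecting cell cycle control. Compound-exposed cultures were compared with vehicle cultures, and reduced growth was taken as inhibition.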

[6] = NCI Yeast Anticancer Drug Screen. Data for the mlh1 rad18 strain (AID 175); conditions: S. cerevisiae mlh1 rad18 strain growth inhibition; at 50.0 µM; stronger effect = higher value
Summary of the method: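 Compound-treated yeast growth, normalised to vehicle controls. Strain bears defined DNA repair mutations.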

Measured: growth inhibition

CCCCN(CCCC)CC(O)c1cc2ccc(Cl)cc2nc1-c1ccc(Cl)cc1 (stereo unspecified)
inactive: [1] 65.2% | [2] 41.7% | [4] 8.35% | [5] -6.15%
active: [3] 85.5% | [6] 78.8%

Cc1ccc(Cl)cc1NC(=O)Oc1ccc(C(C)(C)C)cc1Br
inactive: [1] 54.3% | [2] 57.1% | [3] 11.7% | [4] 1.5% | [5] 19.9% | [6] 60.2%

CC1(C)C2=CCCC(=O)[C@@]2(C)CC[C@@H]1O
inactive: [1] -4.15% | [2] 4.65% | [3] -4.9% | [4] -26.1% | [5] 1.55% | [6] 3.35%

NC(=O)c1n[nH]c(C2OC(CO)C(O)C2O)n1 (stereo unspecified)
inactive: [1] -1.5% | [2] -6.8% | [3] 0.9% | [4] -15.7% | [5] 5.75% | [6] -7.5%

CN(C)CCN1CCc2c([nH]c3ccccc23)C1c1cccnc1 (stereo unspecified)
inactive: [1] -55.6% | [2] -24.8% | [3] -4.2% | [4] 6.25% | [5] -18.2% | [6] -38.2%

CC1(C)OC(=O)CC1CCN (stereo unspecified)
inactive: [1] -0.75% | [2] -13.5% | [3] -7.05% | [4] -30.9% | [5] 14.9% | [6] 13.2%

CCC(=O)OCCCc1ccccc1
inactive: [1] 22.1% | [2] 8.25% | [3] 15.8% | [4] 9.25% | [5] 12.3% | [6] 10.8%

CCC1(C)C=Cc2c(cc(OC)c3c(=O)c4ccccc4n(C)c23)O1 (stereo unspecified)
inactive: [1] -21.8% | [2] -27.4% | [3] -33.8% | [4] -19.6% | [5] 4.05% | [6] -26.4%

CSc1cc(/C=C/c2ccccc2)ccc1N
inactive: [1] 1% | [2] 1.5% | [3] -9.45% | [4] -33.5% | [5] 5.25% | [6] 2%

Cc1ccc(N2P(N(C)C)N(c3ccc(C)cc3)P2(=O)N(C)C)cc1 (stereo unspecified)
inactive: [1] 12.4% | [2] 22.4% | [3] 9.45% | [4] -5.6% | [5] 3.6% | [6] 6.4%

O=C(Nc1ccccc1)C1(Cl)CCCCC1
inactive: [1] 11.7% | [2] -7.35% | [3] -8.7% | [4] -16.9% | [5] -4.7% | [6] 1.8%

O=C1CCCCCC1
inactive: [1] 9.95% | [2] -8.9% | [3] 11.2% | [4] -19.2% | [5] -4.45% | [6] 3.4%

CC1(C)C2CCC(=O)C1C(OCc1ccccc1)C2 (stereo unspecified)
inactive: [1] -22.1% | [2] 15.7% | [3] -21.1% | [4] -0.85% | [5] -11.6% | [6] -47.4%

O=C(OCC(Br)C(Br)c1ccccc1)c1ccccc1 (stereo unspecified)
inactive: [1] -13.3% | [2] -12.6% | [3] -2% | [4] -1.4% | [6] -27.6%
active: [5] 73.6%

C1CCc2[nH]nc(-c3n[nH]c4c3CCCCC4)c2CC1
inactive: [1] 9.25% | [2] 3.35% | [3] 19.9% | [4] 9.95% | [5] 12.3% | [6] 18.5%

COC(=O)C(=O)C(C(=O)C=C(C)C)C(=O)C(=O)Nc1cccc(C(C)=O)c1 (stereo unspecified)
inactive: [1] -18.4% | [2] -8.25% | [3] -14.7% | [4] 16.4% | [5] -13.2% | [6] -26.2%

Cc1nc2ccccc2c(=O)n1NC(=O)c1ccccn1
inactive: [1] -6.6% | [2] -10% | [3] -11.6% | [4] -1.05% | [5] -5.55% | [6] -8.25%

Cc1ccc(N=C2OC(=O)c3ccccc32)cc1
inactive: [1] -3.8% | [2] -4% | [3] 0.1% | [4] -39.5% | [5] 9.9% | [6] 32.7%

C=C(C)CS(=O)(=O)Cc1ccccc1
inactive: [1] 14.6% | [2] -10.1% | [3] -1.8% | [4] -40.9% | [5] -4.55% | [6] 7.6%

COc1cc2c(cc1OC)C(NC(C)C)CCCC2 (stereo unspecified)
inactive: [1] -7.6% | [2] 9.35% | [3] -13.8% | [4] -23.6% | [5] -7.7% | [6] -6.9%

COc1ccc(Cl)cc1C(c1cc(Cl)ccc1OC)C(Cl)(Cl)Cl
inactive: [1] -7.35% | [2] -1.6% | [3] -9.05% | [4] -23.6% | [5] -16.6% | [6] -13.4%
